PP5 primary: PP5 phosphatase inhibitors, primary screen, biochemical, fluorescence. Serine/threonine-protein phosphatase 5 (Homo sapiens), P53041. purified PP5c, OMFP substrate fluorescence. inhibition, % at 6.7 µM. actives 0.18% (n = 320,000);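 active = inhibition above the campaign's mean inhibition across all tested compounds plus 3 SD, cut at about 9.5% in these data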
PAFAH2 inh: PAFAH2 enzyme inhibitors, primary screen, biochemical, fluorescence polarization, human | Platelet-activating factor acetylhydrolase 2, cytoplasmic (Homo sapiens), Q99487 | recombinant PAFAH2, FP-rhodamine activity probe | inhibition, % at 3.39 µM | actives 0.99% (n = 340,000);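 active = inhibition above the mean over all tested compounds plus 3 SD, cut at about 30% in these data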;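 note: inhibitors block probe labeling of enzyme so polarization drops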
PP1 counter: PP1-alpha phosphatase inhibitors, primary screen, counter-screen for PP5 inhibitor project, biochemical, fluorescence, OMFP substrate, single point | actives 0.9% (n = 320,000) | purified PP1alpha | inhibition, % at 6.7 µM | AID 2235, 2010;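 active = inhibition above the mean inhibition of all tested compounds plus 3 SD, computed separately for each screening campaign, cut at about 15% in these data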
Target sequence (P62136 whole entry, looked up): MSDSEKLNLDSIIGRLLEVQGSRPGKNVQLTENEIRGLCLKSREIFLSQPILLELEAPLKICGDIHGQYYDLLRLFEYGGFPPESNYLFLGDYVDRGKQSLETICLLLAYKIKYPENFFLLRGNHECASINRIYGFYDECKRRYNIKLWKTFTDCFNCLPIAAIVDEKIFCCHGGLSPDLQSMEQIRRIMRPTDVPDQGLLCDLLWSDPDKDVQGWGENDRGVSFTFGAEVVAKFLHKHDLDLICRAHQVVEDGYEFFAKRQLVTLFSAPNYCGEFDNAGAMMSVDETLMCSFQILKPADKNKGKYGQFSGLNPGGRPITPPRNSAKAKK
PAFAH1B3 FP inh: PAFAH1B3 enzyme inhibitors, primary screen, biochemical, fluorescence polarization, human; Platelet-activating factor acetylhydrolase IB subunit alpha1 (Homo sapiens), Q15102; recombinant PAFAH1B3, FP-rhodamine probe; inhibition, % at 3.39 µM; actives 0.28% (n = 340,000);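 active = inhibition above the screen-wide average of all tested compounds plus 3 SD, cut at about 25% in these data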
Target sequence (Q15102 whole entry, looked up): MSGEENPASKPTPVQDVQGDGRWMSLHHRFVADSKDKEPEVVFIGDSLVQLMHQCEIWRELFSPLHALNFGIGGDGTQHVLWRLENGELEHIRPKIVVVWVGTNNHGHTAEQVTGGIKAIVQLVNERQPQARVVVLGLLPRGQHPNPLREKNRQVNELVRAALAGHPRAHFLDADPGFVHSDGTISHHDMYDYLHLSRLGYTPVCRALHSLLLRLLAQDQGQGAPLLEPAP
PAFAH1B2 inh: PAFAH1B2 enzyme inhibitors, primary screen, biochemical, fluorescence polarization, human | actives 1.2% (n = 340,000) | recombinant PAFAH1B2, FP-rhodamine activity probe | inhibition, % at 3.39 µM | Platelet-activating factor acetylhydrolase IB subunit alpha2 (Homo sapiens), P68402;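 active = inhibition above the mean of all tested compounds plus 3 SD, cut at about 24% in these data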
pPAFAH inh: pPAFAH enzyme inhibitors, primary screen, biochemical, fluorescence polarization, human. Platelet-activating factor acetylhydrolase (Homo sapiens), Q13093. recombinant pPAFAH, FP-rhodamine probe fluorescence polarization. inhibition, % at 3.39 µM. actives 1.5% (n = 330,000);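 active = inhibition above the mean inhibition across the screen plus 3 SD, cut at about 25% in these data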;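 note: inhibitors block binding of the rhodamine activity-based probe so polarization drops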
A number is an active result; 0 = inactive; - = not tested or not shown. Only some compounds are listed: those with a hit (about 3.4% of all), similar ones and a draw of the others.

SMILES	PP5 primary	PAFAH2 inh	PP1 counter	PAFAH1B3 FP inh	PAFAH1B2 inh	pPAFAH inh
COc1ccc2nc(Cl)c(/C=N/Nc3ccccn3)cc2c1	0	0	16	0	0	0
CCOc1ccc(NS(=O)(=O)c2ccc(NC(C)=O)c(OC)c2)cc1	0	0	0	0	0	24.7
O=C(CCN1C(=O)/C(=C/c2ccccc2Cl)SC1=S)NNC(=O)c1ccccc1O	0	0	0	0	0	30
Cc1ccc(CNC(=O)CSc2nc(C)cs2)cc1	0	0	0	0	0	0
COCCn1c(N)c(S(=O)(=O)c2cccs2)c2nc3ccccc3nc21	0	0	0	48	25	0
O=C(CSc1nc2ccccc2s1)CSc1nc2ccccc2s1	0	0	0	0	0	27
CCN(CC(=O)NCc1cccs1)C(=O)CCCOc1ccc(C(C)(C)C)cc1	0	0	0	0	25	0
CSc1ccc(C(=O)N2CCC(CCC(=O)NC3CC3)CC2)cc1	0	0	0	0	0	0
Cc1cccc(OCC(=O)NNC(=O)c2ccc3nc[nH]c3c2)c1	0	0	0	0	0	0
Cc1nc2ccc(NC(=O)[C@H](C)N3C(=O)C4CC=CCC4C3=O)cc2s1 (some centres not stated)	-	0	-	0	0	0
CCCCC(=O)NC(c1ccccc1OC)c1ccc2cccnc2c1O (configuration not stated)	0	0	15	0	0	0
Cc1oc(C(=O)O)cc1COc1cccc2cccnc12	0	0	0	0	0	28.1
CCOC(=O)N1CCN(C(=O)C(=O)NNC(=O)COc2ccc(Cl)cc2)CC1	0	0	0	0	0	0
O=c1oc(Cl)c(Cl)c2ccccc12	0	34.8	0	0	0	0
O=C(CSc1nnc(SCc2ccccc2)s1)N/N=C/C=C/c1ccccc1[N+](=O)[O-]	0	0	16	0	0	0
COc1[nH]c2ccc(F)cc2c1C(=O)OCC1CCN(CCNS(C)(=O)=O)CC1	0	0	0	0	0	0
NC(=O)CC(NC(=O)Cc1cccc2ccccc12)c1ccc(N2CCN(c3ccccn3)CC2)c([N+](=O)[O-])c1 (configuration not stated)	0	0	0	0	0	0
COc1ccccc1CC1S/C(=N/N=C/c2ccco2)NC1=O (configuration not stated)	0	0	0	0	0	0
COc1ccc(NC(C)=O)cc1CNC(=O)CN1CCOCC1	0	0	0	0	0	0
CN(C)CCNC(=O)Cn1ccc2cc(S(=O)(=O)N3CCCCCC3)ccc21	0	0	0	0	0	0
Cc1cc2[nH]c(=O)c(=O)[nH]c2cc1S(=O)(=O)Nc1cccc(Cl)c1	0	0	0	0	0	0
COc1cccc(N=c2oc3cc(O)ccc3cc2C(=O)NCC2CCCO2)c1 (configuration not stated)	0	0	0	0	0	25
CN(C)c1ccc(N2C(=O)CC(Nc3ccc(N4CCOCC4)cc3)C2=O)cc1 (configuration not stated)	0	0	0	0	0	0
CC(=O)Nc1cc(OC(C)=O)c2nonc2c1OC(C)=O	0	0	60	68	34	0
O=C(CSc1nc2scc(-c3ccco3)c2c(=O)n1-c1ccccc1)N1CCOCC1	0	0	0	0	0	0
SMILES	PP5 primary	PAFAH2 inh	PP1 counter	PAFAH1B3 FP inh	PAFAH1B2 inh	pPAFAH inh
COc1ccc(NC(=S)N(CCCN2CCOCC2)C(C)c2cc3cccc(OC)c3o2)cc1 (configuration not stated)	0	0	0	0	0	27.8
C/C(CC(=O)NCc1ccco1)=N\NC(=O)c1ccc(Cl)cc1Cl	0	0	0	0	0	0
COc1ccc(C)cc1CN(C)c1ccc(S(=O)(=O)N2CCN(C)CC2)cn1	-	0	-	0	0	-
COc1cc(S(=O)(=O)Nc2ccncc2)ccc1F	0	0	0	0	0	0
O=C(/C=C(\O)c1ccc(Cl)cc1)C(=O)NNC(=O)C(O)(c1ccccc1)c1ccccc1	0	0	0	0	0	27
COC(=O)CCCC1=CC2=CC(=O)C(C)(OC(=O)c3cccs3)C(=O)C2=CN1Cc1ccc2c(c1)OCO2 (configuration not stated)	0	0	18	0	0	0
Oc1ccc(Br)cc1/C=N/n1c(COc2ccccc2)n[nH]c1=S	-	0	-	0	28	-
CCN(c1ccccc1)c1nc(Cl)nc2c1cnn2C	-	0	-	0	0	-
O=C1CCNc2ccc(-c3ccccc3)cc21	0	0	0	0	0	0
Cc1c(Cl)cccc1NCC(=O)NN=C1CCCC1	0	0	0	0	0	0
O=c1c2ccccc2ncn1CCCSc1ccc(Cl)cc1	0	0	0	0	51.0	0
CCOC(=O)c1sc(NC(=O)CN(CC(C)C)CC(C)C)c(C(=O)OCC)c1C	0	0	0	0	33	0
O=C(CCc1nnc(CCCc2ccccc2)o1)NCCc1ccccc1	0	0	0	0	24	0
Cc1cccc(C(=O)Nc2ccc(S(=O)(=O)Nc3nc(C)cc(C)n3)cc2)c1	0	0	0	0	0	0
Cc1ccc2c(c1)C1C=CCC1C(C(=O)O)N2 (configuration not stated)	0	-	20	-	-	61
CCC(C)c1ccc(NC(=O)C/C(C)=N/NC(=O)c2cnccn2)cc1 (configuration not stated)	0	0	0	0	0	0
Cc1cc(S(=O)(=O)N2CCN(CC(=O)N(C)Cc3ccccc3)CC2)ccc1Br	-	0	-	0	0	-
O=C(Cn1nnc(-c2ccc(Cl)cc2)n1)NCc1ccco1	0	0	0	0	0	0
CCN(C1CCCCC1)S(=O)(=O)c1ccc(S(=O)(=O)N2CCN(CCC#N)CC2)cc1	0	0	0	0	25.3	0
COc1ccccc1CNC(=O)COc1cc2c(c3oc(=O)cc(C)c13)CCC(C)(C)O2	0	0	0	0	26.7	0
CCOC(=O)CN1CCC(c2cc(-c3ccc(Cl)cc3)n[nH]2)CC1	0	0	0	0	0	31
CCOC(=O)N1CCN(C(=O)CSc2nc(=O)n3ccc(C)cc3n2)CC1	0	0	0	0	0	0
C=C1C[C@@]23CCC4[C@@](C)(CCC[C@@]4(C)C(=O)O)C2CC[C@]1(O)C3 (some centres not stated)	0	0	0	0	0	0
Cc1ccccc1NS(=O)(=O)c1ccc(OCCNS(C)(=O)=O)cc1	0	0	0	0	0	32
O=C1CC/C=C\C[C@@H](CC(=O)N(CCO)Cc2ccccc2)C(=O)N2CCC[C@H]2CO1	-	0	-	0	0	0
CC12CCC=CC1=C(C=O)C1C2CCC2(C)C(O)CCC12 (configuration not stated)	-	0	-	0	0	-
Cc1noc(C)c1COc1ccccc1C(=O)NCc1ccco1	0	0	0	0	0	0
CCc1cc(=O)oc2c3c(cc(OCC(=O)NCCCC(=O)O)c12)OC(C)(C)CC3	0	38.9	0	0	0	31.7
